Bioassay records deposited in PubChem by Sanford-Burnham Center for Chemical Genomics.
NadD inh: blocks S. aureus nicotinate mononucleotide adenylyltransferase; inhibition, % at 20 µM; AID 602399; 360,000 compounds, 0.78% hits; purified NadD enzyme, colorimetric absorbance read-out; in the data active means inhibition above about 26%
aDG glyco up: alpha-DG glycosylation activation; activation, % at 10 µM; 360,000 compounds, 0.22% hits; AID 624168; Pro5-aDG cells, alpha-DG glycosylation AlphaScreen (IIH6); 0% Pro5, 100% B10-LARGE cell signal;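 active means activation of at least 8% versus controls, or a plate z-score of at least 8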;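 further: Pro5 are CHO cells carrying HIG-tagged alpha-DG that lacks glycosylation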
H9c2 TAG inh: triacylglycerol accumulation inhibition | H9c2 cells, Nile Red lipid (TAG) fluorescence; cells loaded with 200 µM oleic acid | inhibition, % at 12.5 µM | 230,000 compounds, 0.66% hits;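 active means pattern-corrected inhibition of lipid staining of at least 50% with the nuclear-stain viability signal not falling by more than 50%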;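 further: 0% = DMSO wells and 100% = triacsin C control wells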
MPTP inh: blocks calcium-induced mitochondrial swelling. inhibition, % at 10 µM. 360,000 compounds, 1.4% hits. isolated mouse mitochondria, Ca2+ swelling absorbance, 30 min;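 active means inhibition of 50% or more, scaled per plate between neutral and stimulator controls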;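 further: 0% = DMSO wells given calcium and 100% = 1 mM EGTA wells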
Rh123 counter: Rhodamine 123 counter-screen of mitochondrial pore hits; shares compounds with MPTP inh; isolated mitochondria, membrane potential, Rhodamine 123 fluorescence; inhibition, % at 10 µM; 5,000 compounds, 78% hits; in the data active means inhibition above about 22%;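 further: 0% = DMSO vehicle and 100% = positive control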
An asterisk follows results filed as active; . = not tested or not shown. The list is not random: actives were taken first. Their share in the collection is about 2.7%.

SMILES | NadD inh | aDG glyco up | H9c2 TAG inh | MPTP inh | Rh123 counter
CC(Cc1cccs1)NC(=S)Nc1ccc(Cl)c(Cl)c1 (configuration not stated) | -4 | 0 | . | 80* | 94*
COc1ccc(CN2CCN(CCCCOc3ccc(Cl)cc3)CC2)c(OC)c1OC | -2 | 5 | . | 66* | 29*
O=C(O)CCN1C(=O)/C(=C\c2ccc(-c3nc4ccccc4s3)o2)SC1=S | 25 | -1 | 1 | 89* | -25
CCOC(=O)c1nn(-c2ccccc2)c(=O)c2c(N)scc12 | 2 | 0 | 13 | -1 | .
Cc1[nH]n(-c2ncc(-c3ccc(Cl)cc3)s2)c(=O)c1C(c1ccc(Cl)cc1)C(C#N)C#N (configuration not stated) | 17 | 0 | . | 98* | 1
O=C(Nc1ccc(Cl)cc1)Nc1ccc2c(c1)OCO2 | -8 | 0 | -6 | 33 | .
